{
  "source": "PubChem BioAssay (NCATS)",
  "note": "Inconclusive results are not listed. Entries that show only a call come without a potency. Activity calls are given as the source filed them. Calls follow the shape of the dose curve; as a rule, active = well fitted cell-killing curve with a large enough effect; inconclusive = small, poorly fitted or top-dose-only effect; inactive = flat fitted curve, though single readings scatter. Potency is read from the fitted curve at half-maximal effect.",
  "data": [
    {"assay": "Cell Viability - SH-SY5Y (AID 544); also: nearly all actives have a fitted effect of over 55% in size", "conditions": "SH-SY5Y neuroblastoma cell viability; viability change, negative = cytotoxic: at 92.2 µM (top of the series)", "text": "NIH Chemical Genomics Center [NCGC]\nNIH Molecular Libraries Screening Centers Network [MLSCN]\nNational Institutes of Environmental Health Sciences [NIEHS]\nNational Toxicology Program [NTP]\nWe have developed a 1536-well cell-based assay for quantitative high throughput screening (qHTS) against a number of cell lines to determine in vitro cytotoxicity of small molecules. This particular assay uses the SH-SY5Y cell line which is derived from human neuroblastoma.\nNCGC Assay Protocol Summary:\nThe CellTiter-Glo luminescent cell viability assay (Promega) is a homogeneous method to measure the number of viable cells in culture. The end point readout of this assay is based on quantitation of intracellular ATP, an indicator of metabolic activity, using the luciferase reaction. Luciferase catalyzes the oxidation of beetle Luciferin to oxyluciferin and light in the presence of ATP. The luminescent signal is proportional to amount of ATP present.\nUsing the CellTiter-Glo luminescent cell viability assay, the amount of cellular ATP was measured in the SH-SY5Y cell line with complete culture medium following compound treatment for 40 hours. The assay was performed in opaque white Kalypsys 1536-well plates. In the screen, tamoxifen and doxorubicin were used as positive controls. Library compounds were measured for their ability to cause acute toxicity in the cell line, as reflected by a decrease in intracellular ATP levels, in a concentration-dependent manner. […] AC50 values were determined from concentration-response data modeled with the standard Hill equation.\nqHTS protocol for CellTiter Glo SH-SY5Y cellular assay\n[Step] [Parameter] [Value] [Description]\n1. Reagent; 5 uL; 1500 SH-SY5Y cells/well\n2. Time; 5 hr; 37 °C incubation\n4. Controls; 23 nL; Tamoxifen 0.34 uM to 100 uM & Doxorubicin 0.02 nM to 100 uM\n5. Time; 40 hr; 37 °C incubation\n6. Reagent; 5 uL; CellTiter Glo reagent\n7. Time; 20 min; Room Temperature\n8. Detection; Luminescence; Viewlux plate reader\nKeywords: cell viability, cytotoxicity, SH-SY5Y cell line, luminescence, NTPHTS, NTPHTS_NCGC, NIEHS, EPA, DSSTox, MLSMR, MLSCN, NIH Roadmap, qHTS, NCGC", "values": [
      {"smiles": "Nc1cc(Cl)ccc1O", "viability change, negative = cytotoxic": "-87.6% (active)"},
      {"smiles": "NNC(N)=S", "Potency": "inactive"},
      {"smiles": "BrC(Br)Br", "Potency": "inactive"},
      {"smiles": "Cc1ccc(N)cc1C", "Potency": "inactive"},
      {"smiles": "Clc1ccc(Cl)c(Cl)c1", "Potency": "inactive"},
      {"smiles": "C(CCOCC1CO1)COCC1CO1", "note": "(stereo not given)", "Potency": "31.6 µM (active)"},
      {"smiles": "ClC(Br)Br", "Potency": "inactive"},
      {"smiles": "CCBr", "Potency": "inactive"},
      {"smiles": "[C-]1=CC=CC1.[C-]1=CC=CC1.[Cl-].[Cl-].[Ti+4]", "viability change, negative = cytotoxic": "-81.6% (active)"},
      {"smiles": "Cc1ccc(N)c(C)c1", "Potency": "inactive"},
      {"smiles": "OCCOCCO", "Potency": "inactive"},
      {"smiles": "Oc1cc(Cl)ccc1Cl", "Potency": "inactive"},
      {"smiles": "CCN(N=O)C(N)=O", "Potency": "inactive"},
      {"smiles": "C=CCCl", "Potency": "inactive"},
      {"smiles": "C1CC2OC2CC1C1CO1", "note": "(stereo not given)", "Potency": "inactive"},
      {"smiles": "CC(C)(C)c1ccccc1O", "Potency": "inactive"},
      {"smiles": "Nc1ccc2ccccc2c1", "Potency": "inactive"},
      {"smiles": "COP(=S)(OC)SCn1nnc2ccccc2c1=O", "Potency": "15.8 µM (active)"},
      {"smiles": "Clc1cc(Cl)c(Cl)c(Cl)c1", "Potency": "inactive"},
      {"smiles": "N#CC(Br)Br", "Potency": "inactive"},
      {"smiles": "O=[N+]([O-])c1ccccc1O", "Potency": "inactive"},
      {"smiles": "O=[N+]([O-])CCO", "Potency": "inactive"},
      {"smiles": "COC(C)(C)C", "Potency": "inactive"},
      {"smiles": "Cc1ccc(OP(=O)(Oc2ccc(C)cc2)Oc2ccc(C)cc2)cc1", "Potency": "inactive"},
      {"smiles": "C=COC(C)=O", "Potency": "inactive"},
      {"smiles": "O=C(Cl)c1ccccc1F", "Potency": "inactive"},
      {"smiles": "ClCc1ccccc1", "Potency": "inactive"},
      {"smiles": "Cc1cnc[nH]1", "Potency": "inactive"},
      {"smiles": "CN1CSC(=S)N(C)C1", "viability change, negative = cytotoxic": "-83% (active)"},
      {"smiles": "Nc1ccc(Cc2ccc(N)cc2)cc1", "Potency": "inactive"},
      {"smiles": "O=[N+]([O-])c1ccccc1CCl", "Potency": "inactive"},
      {"smiles": "Cc1ccc2c(c1N)C(=O)c1ccccc1C2=O", "Potency": "inactive"},
      {"smiles": "N#CC(Cl)(Cl)Cl", "Potency": "inactive"},
      {"smiles": "CCOC(=O)CBr", "Potency": "inactive"},
      {"smiles": "[O-][Cl+]O", "Potency": "inactive"},
      {"smiles": "C=CC(=O)OCC(C)C", "Potency": "inactive"},
      {"smiles": "Clc1cccc2ccccc12", "Potency": "inactive"},
      {"smiles": "CC(C)(C)C(O)(CCc1ccc(Cl)cc1)Cn1cncn1", "note": "(stereo not given)", "Potency": "inactive"},
      {"smiles": "N#C/C=C/C#N", "Potency": "15.8 µM (active)"},
      {"smiles": "CCCCC#N", "Potency": "inactive"}
    ]}
  ]
}
